Test results from the supplement of paper PMC12494721.
Counter-ions that a name gives are not always drawn.

Assays:
Settings in all cases: incubation time: 27 h, anaerobic, 37 °C;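 for the amine columns active = adjusted P below 0.05 in both replicates with a change the same way and a mean fold change under 0.8 or over 1.25; inactive = the rest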
[1] = test system: Clostridium sporogenes DSM 1664; experiment: growth (OD595) fold change vs plate DMSO controls (fold change (ratio)); higher = more growth
In short: (§1)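 To obtain OD, 595 nm absorbance readings were blank-subtracted, corrected for compound background using 20 µM compound solutions in water, and multiplied by a calibration factor of 5. They came from 96-well mGAM cultures grown anaerobically for 27 h at 37 °C and shaken before reading. Growth is the fold change relative to the median of plate DMSO controls. Two biological replicates were averaged, and fold changes above 1.5 were set to NA.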

Escherichia coli IAI1 [2] = experiment: as above
In short: as §1

[3] = test system: Klebsiella aerogenes DSM 30053; experiment: as above
In short: as §1

[4] = test system: Ruminococcus gnavus DSM 108212; experiment: as above
In short: as §1

[5] = test system: Klebsiella aerogenes DSM 30053; experiment: fold change of Histamine concentration vs plate DMSO controls (fold change (ratio)); higher = more amine produced, active = hit call of the paper (significant change in both replicates, either direction)
In short: (§2)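 Amines were quantified by LC–triple-quadrupole MS in dynamic MRM mode against external calibration curves, with drift correction within each batch. The samples were whole anaerobic mGAM cultures of four gut bacterial strains, grown for 27 h at 37 °C in 80 µL wells and extracted with cold acetonitrile/methanol with 0.1% formic acid, then centrifuged. Values are reported as fold change over DMSO controls on the same plate. The mean of 2 biological replicates is given.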

[6] = test system: Clostridium sporogenes DSM 1664; experiment: fold change of Tryptamine concentration vs plate DMSO controls (fold change (ratio)); higher = more amine produced, active = hit call of the paper (significant change in both replicates, either direction)
In short: as §2

[7] = test system: Ruminococcus gnavus DSM 108212; experiment: as above
In short: as §2

Escherichia coli IAI1 [8] = experiment: fold change of Putrescine concentration vs plate DMSO controls (fold change (ratio)); higher = more amine produced, active = hit call of the paper (significant change in both replicates, either direction)
In short: as §2

[9] = test system: Klebsiella aerogenes DSM 30053; experiment: as above
In short: as §2

Escherichia coli IAI1 [10] = experiment: fold change of Cadaverine concentration vs plate DMSO controls (fold change (ratio)); higher = more amine produced, active = hit call of the paper (significant change in both replicates, either direction)
In short: as §2

[11] = test system: Klebsiella aerogenes DSM 30053; experiment: as above
In short: as §2

[12] = test system: Ruminococcus gnavus DSM 108212; experiment: fold change of 2-Phenylethylamine concentration vs plate DMSO controls (fold change (ratio)); higher = more amine produced, active = hit call of the paper (significant change in both replicates, either direction)
In short: as §2

Row | Structure (SMILES) | growth [1] | growth (Escherichia coli IAI1 [2]) | growth [3] | growth [4] | fold change of Histamine concentration [5] | fold change of Tryptamine concentration [6] | fold change of Tryptamine concentration [7] | fold change of Putrescine concentration (Escherichia coli IAI1 [8]) | fold change of Putrescine concentration [9] | fold change of Cadaverine concentration (Escherichia coli IAI1 [10]) | fold change of Cadaverine concentration [11] | fold change of 2-Phenylethylamine concentration [12]
1 | CC(=O)Oc1ccccc1C(=O)Oc1ccccc1C(=O)O [Acetylsalicylsalicylic acid] (20 µM) | 1.05 | 1 | 0.995 | 0.881 | 1.02 (inactive) | 1.01 (inactive) | 1.06 (inactive) | 1.01 (inactive) | 0.998 (inactive) | 0.983 (inactive) | 1.01 (inactive) | 1.11 (inactive)
2 | CN1CCN(c2c(F)cc3c(=O)c(C(=O)O)cn(CCF)c3c2F)CC1 [Fleroxacin] (20 µM) | 0 | 0 | 0 | 0 | 0.153 (active) | 0.0453 (active) | 1.08 (inactive) | 0.785 (inactive) | 0.902 (inactive) | 0.26 (active) | 0.961 (inactive) | 1.15 (inactive)
3 | Cc1ncc(C[n+]2csc(CCO)c2C)c(N)n1 [Thiamine hydrochloride] (20 µM) | 0.972 | 0.961 | 1.01 | 1.14 | 0.968 (inactive) | 1.06 (inactive) | 0.914 (inactive) | 1.01 (inactive) | 0.998 (inactive) | 1.01 (inactive) | 1.01 (inactive) | 0.868 (inactive)
4 | CCCC(=O)Nc1ccc(OCC(O)CNC(C)C)c(C(C)=O)c1 (centres undefined) [Acebutolol hydrochloride] (20 µM) | 0.937 | 0.989 | 0.971 | 0.781 | 1.06 (inactive) | 1.03 (inactive) | 1.03 (inactive) | 0.996 (inactive) | 1.01 (inactive) | 0.958 (inactive) | 0.99 (inactive) | 0.985 (inactive)
5 | COC(=O)[C@H](Cc1ccccc1)NC(=O)[C@@H](N)CC(=O)O [Aspartame] (50 µM) | 1.05 | 0.921 | 0.997 | 1.01 | 1.03 (inactive) | 0.944 (inactive) | 1.01 (inactive) | 0.968 (inactive) | 1.01 (inactive) | 1.04 (inactive) | 0.99 (inactive) | 1.04 (inactive)
6 | O=C1Cc2cc(CCN3CCN(c4nsc5ccccc45)CC3)c(Cl)cc2N1 [Ziprasidone  hydrochloride monohydrate] (20 µM) | 1.09 | 1.06 | 1.03 | 1.23 | 1.23 (inactive) | 0.998 (inactive) | 0.712 (active) | 1.12 (inactive) | 1.1 (inactive) | 1.08 (inactive) | 1.06 (inactive) | 0.771 (active)
7 | CC(NCCC(c1ccccc1)c1ccccc1)c1ccccc1 (centres undefined) [Fendiline hydrochloride] (20 µM) | 0.961 | 0.952 | 0.98 | 1.09 | 1.06 (inactive) | 0.941 (inactive) | 0.888 (inactive) | 1.18 (inactive) | 1.03 (inactive) | 0.196 (active) | 0.998 (inactive) | 0.98 (inactive)
8 | COC(=O)Nc1nc2cc(Sc3ccccc3)ccc2[nH]1 [Fenbendazole] (20 µM) | 1 | 1.08 | 0.98 | 1.09 | 1.07 (inactive) | 0.986 (inactive) | 1 (inactive) | 1.05 (inactive) | 1.03 (inactive) | 0.967 (inactive) | 0.991 (inactive) | 1.02 (inactive)
9 | O=C(NCCCN1CCOCC1)c1ccc(Cl)cc1 [Eprobemide] (20 µM) | 1.11 | 1.1 | 1.07 | 1.04 | 0.982 (inactive) | 1.02 (inactive) | 1.06 (inactive) | 0.929 (inactive) | 0.934 (inactive) | 0.942 (inactive) | 1.05 (inactive) | 1.12 (inactive)
10 | O=[N+]([O-])c1ccc(O)c2ncccc12 [Nitroxoline] (20 µM) | 1.24 | 0.52 | 0.522 | 0.97 | 0.93 (inactive) | 0.897 (inactive) | 0.693 (active) | 0.496 (active) | 0.894 (inactive) | 1.49 (active) | 0.948 (inactive) | 0.766 (inactive)
11 | Nc1nc(Cl)nc2c1ncn2[C@H]1C[C@H](O)[C@@H](CO)O1 [Cladribine] (20 µM) | 0.964 | 0.974 | 1.06 | 0.893 | 0.841 (inactive) | 1.06 (inactive) | 0.925 (inactive) | 0.684 (inactive) | 0.984 (inactive) | 0.934 (inactive) | 1.02 (inactive) | 0.957 (inactive)
12 | CCC(NC(C)C)C(O)c1ccc(O)c2[nH]c(=O)ccc12 (centres undefined) [Procaterol hydrochloride] (20 µM) | 1.07 | 1.02 | 1.03 | 1.02 | 1.01 (inactive) | 1.02 (inactive) | 1.1 (inactive) | 0.978 (inactive) | 0.949 (inactive) | 0.922 (inactive) | 1.06 (inactive) | 1.14 (inactive)
